PubChem BioAssay AID1159580 (chemical genetic matrix, 2015)
Values joined by “and” are separate entries in the source; they are usually repeats but may differ in a detail not shown here. Equal values may be shown once. The campaign covered roughly 5,500 compounds. About 2,000 (36%) were called active. About 18% were inconclusive and are not listed. No stated cut-off is given here; in the data, active means normalized growth mostly below about 0.91 (no sharp cut-off); inconclusive means no clear call, values can overlap the other calls; inactive means mostly above about 0.92. The list shows a part of the results.

Experiment: chemical genetic growth profiling, strain panel (AID 1159580);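 further: tested at 20 µM; growth read once vehicle control cultures reached saturation at 30 °C; 1 = growth at the plate median or of vehicle wells; lower values mean less growth of the strain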
Details: growth OD

Measured: normalized growth

CCN(CC)CCOC(=O)c1ccc(N)cc1
inactive: S. cerevisiae deletion strains, locus YJR075W, strain HOC1, hits give low values 1.07 | S. cerevisiae deletion strains, locus YKL009W, strain mrt4, hits give low values 0.978 | S. cerevisiae deletion strains, locus YKL068W, hits give low values 0.987 | S. cerevisiae deletion strains, locus YKL085W, strain MDH1 (second series), hits give low values 0.981 | S. cerevisiae deletion strains, locus YKL085W, strain MDH1, hits give low values 0.981 | S. cerevisiae deletion strains, locus YKL160W, strain elf1, hits give low values 1.01 | S. cerevisiae deletion strains, locus YKL190W, strain CNB1, hits give low values 1.01 | S. cerevisiae deletion strains, locus YKR001C, strain vps1, hits give low values 0.986 | S. cerevisiae deletion strains, locus YKR026C, strain gcn3, hits give low values 0.99 | S. cerevisiae deletion strains, locus YKR091W, strain srl3, hits give low values 0.988 | S. cerevisiae deletion strains, locus YLL001W, strain dnm1, hits give low values 1.02 | S. cerevisiae deletion strains, locus YLL026W, hits give low values 1 | S. cerevisiae deletion strains, locus YLL041C, strain sdh2, hits give low values 0.987 | S. cerevisiae deletion strains, locus YLR027C, strain aat2, hits give low values 0.994 | S. cerevisiae deletion strains, locus YLR039C, strain RIC1, hits give low values 1.03 | S. cerevisiae deletion strains, locus YLR058C, strain SHM2, hits give low values 1.01 | S. cerevisiae deletion strains, locus YLR102C, strain apc9, hits give low values 0.986 | S. cerevisiae deletion strains, locus YLR113W, strain HOG1, hits give low values 1.02 | S. cerevisiae deletion strains, locus YLR221C, strain rsa3, hits give low values 0.958 | S. cerevisiae deletion strains, locus YLR258W, strain gsy2, hits give low values 0.975 | S. cerevisiae deletion strains, locus YLR262C, strain YPT6 (second series), hits give low values 0.991 | S. cerevisiae deletion strains, locus YLR262C, strain YPT6, hits give low values 1.04 | S. cerevisiae deletion strains, locus YLR268W, strain sec22, hits give low values 0.959 | S. cerevisiae deletion strains, locus YLR320W, strain mms22, hits give low values 0.969 | S. cerevisiae deletion strains, locus YLR330W, strain CHS5, hits give low values 1.01 | S. cerevisiae deletion strains, locus YLR342W, strain FKS1 (second series), hits give low values 1 | S. cerevisiae deletion strains, locus YLR342W, strain FKS1, hits give low values 1.02 | S. cerevisiae deletion strains, locus YLR357W, strain rsc2, hits give low values 0.955 | S. cerevisiae deletion strains, locus YLR370C, strain arc18, hits give low values 1.01 | S. cerevisiae deletion strains, locus YLR371W, strain rom2, hits give low values 0.992 | S. cerevisiae deletion strains, locus YLR384C, strain iki3, hits give low values 0.991 | S. cerevisiae deletion strains, locus YLR418C, strain cdc73, hits give low values 0.975 | S. cerevisiae deletion strains, locus YML016C, strain PPZ1, hits give low values 1.01 | S. cerevisiae deletion strains, locus YML032C, strain rad52, hits give low values 0.99 | S. cerevisiae deletion strains, locus YML120C, strain ndi1, hits give low values 0.989 | S. cerevisiae deletion strains, locus YML124C, strain tub3, hits give low values 0.995 | S. cerevisiae deletion strains, locus YMR058W, strain fet3, hits give low values 0.983 | S. cerevisiae deletion strains, locus YMR078C, strain ctf18, hits give low values 0.992 | S. cerevisiae deletion strains, locus YMR125W, strain sto1, hits give low values 0.962 | S. cerevisiae deletion strains, locus YMR129W, hits give low values 0.982 | S. cerevisiae deletion strains, locus YMR205C, strain PFK2, hits give low values 1 | S. cerevisiae deletion strains, locus YMR223W, strain ubp8, hits give low values 0.997 | S. cerevisiae deletion strains, locus YMR231W, strain pep5, hits give low values 0.997 | S. cerevisiae deletion strains, locus YMR263W, strain SAP30, hits give low values 1.01 and 0.982 | S. cerevisiae deletion strains, locus YMR307W, strain GAS1, hits give low values 0.975 and 0.992 | S. cerevisiae deletion strains, locus YNL067W, strain RPL9B, hits give low values 1.01 | S. cerevisiae deletion strains, locus YNL071W, strain lat1, hits give low values 0.966 | S. cerevisiae deletion strains, locus YNL128W, strain TEP1, hits give low values 1.01 | S. cerevisiae deletion strains, locus YNL153C, strain GIM3, hits give low values 1.01 and 0.998 | S. cerevisiae deletion strains, locus YNL175C, strain NOP13, hits give low values 0.991 | S. cerevisiae deletion strains, locus YNL183C, strain NPR1, hits give low values 1 | S. cerevisiae deletion strains, locus YNL197C, strain WHI3, hits give low values 0.986 | S. cerevisiae deletion strains, locus YNL209W, strain ssb2, hits give low values 0.975 | S. cerevisiae deletion strains, locus YNL224C, strain SQS1, hits give low values 0.998 | S. cerevisiae deletion strains, locus YNL233W, strain BNI4, hits give low values 1.01 | S. cerevisiae deletion strains, locus YNL248C, strain rpa49, hits give low values 0.938 | S. cerevisiae deletion strains, locus YNL250W, strain rad50, hits give low values 0.986 | S. cerevisiae deletion strains, locus YNL271C, strain bni1, hits give low values 0.985 | S. cerevisiae deletion strains, locus YNL298W, strain CLA4, hits give low values 0.99 | S. cerevisiae deletion strains, locus YNL307C, strain MCK1, hits give low values 0.986 | S. cerevisiae deletion strains, locus YNL322C, strain KRE1 (second series), hits give low values 0.986 | S. cerevisiae deletion strains, locus YNL322C, strain KRE1, hits give low values 1 and 0.981 | S. cerevisiae deletion strains, locus YNR049C, strain mso1, hits give low values 0.975 | S. cerevisiae deletion strains, locus YNR052C, strain pop2, hits give low values 0.988 | S. cerevisiae deletion strains, locus YOL006C, strain TOP1, hits give low values 1.04 | S. cerevisiae deletion strains, locus YOL012C, strain htz1 0.92 | S. cerevisiae deletion strains, locus YOL147C, strain pex11, hits give low values 0.988 | S. cerevisiae deletion strains, locus YOR001W, strain rrp6, hits give low values 1.01 | S. cerevisiae deletion strains, locus YOR061W, strain CKA2, hits give low values 1.01 | S. cerevisiae deletion strains, locus YOR069W, strain VPS5, hits give low values 1.01 | S. cerevisiae deletion strains, locus YOR070C, strain gyp1, hits give low values 0.996 | S. cerevisiae deletion strains, locus YOR080W, strain dia2, hits give low values 0.996 | S. cerevisiae deletion strains, locus YOR083W, strain WHI5 (second series), hits give low values 0.979 | S. cerevisiae deletion strains, locus YOR083W, strain WHI5, hits give low values 1 | S. cerevisiae deletion strains, locus YOR106W, strain vam3, hits give low values 1.02 | S. cerevisiae deletion strains, locus YOR136W, strain idh2, hits give low values 0.996 | S. cerevisiae deletion strains, locus YOR144C, strain elg1, hits give low values 0.994 | S. cerevisiae deletion strains, locus YOR184W, strain ser1, hits give low values 0.991 | S. cerevisiae deletion strains, locus YOR231W, strain MKK1, hits give low values 1.02 | S. cerevisiae deletion strains, locus YOR265W, strain rbl2, hits give low values 0.985 | S. cerevisiae deletion strains, locus YOR270C, strain vph1, hits give low values 0.983 | S. cerevisiae deletion strains, locus YOR290C, strain snf2, hits give low values 0.946 | S. cerevisiae deletion strains, locus YOR316C, strain cot1, hits give low values 0.992 | S. cerevisiae deletion strains, locus YPL051W, strain arl3, hits give low values 0.997 | S. cerevisiae deletion strains, locus YPL055C, strain LGE1, hits give low values 1.03 | S. cerevisiae deletion strains, locus YPL078C, strain atp4, hits give low values 1.02 | S. cerevisiae deletion strains, locus YPL106C, strain sse1, hits give low values 0.929 | S. cerevisiae deletion strains, locus YPL240C, strain hsp82, hits give low values 0.991 | S. cerevisiae deletion strains, locus YPL241C, strain CIN2, hits give low values 0.993 | S. cerevisiae deletion strains, locus YPL256C, strain CLN2, hits give low values 1.04 | S. cerevisiae deletion strains, locus YPR119W, strain clb2, hits give low values 0.986 | S. cerevisiae deletion strains, locus YPR141C, strain kar3, hits give low values 0.989 | S. cerevisiae deletion strains, locus YPR163C, strain tif3, hits give low values 0.994 | S. cerevisiae deletion strains, locus YPR167C, strain met16, hits give low values 0.991 | S. cerevisiae deletion strains, strain wtn01, hits give low values 0.996 | S. cerevisiae strains, strain wild type, hits give low values 1.01
